# In PubChem BioAssay AID2514 (National Center for Advancing Translational Sciences (NCATS), 2010):
# Inconclusive results are not listed. The source made the active and inactive calls. The call rests on the fitted dose curve; in most records, active means well fitted activation curve with a large enough effect; inconclusive means small, poorly fitted or top-dose-only effect; inactive means no such curve, though single readings can be large or run the other way.
# Assay: Confirmation Concentration-Response Assay for Enhancers of SMN2 Splice Variant Expression for Probe SAR
# Conditions: HEK293 SMN2 exon7 splicing luciferase reporter, luminescence
# Excerpt: NIH Chemical Genomics Center [NCGC] NIH Molecular Libraries Probe Production centers Network [MLPCN] MLPCN Grant: R03 MH084179-01 Assay Submitter (PI): Elliot Androphy NCGC Assay Overview: Spinal muscular atrophy (SMA) is caused by insufficient levels of the survival motor neuron protein SMN. The SMN locus on chromosome 5q13 contains two inverted copies of SMN called SMN1 and SMN2 which are 99% identical at the amino acid level. SMN1 is a fully functional protein and SMN2 skips exon 7 90% of the time. Skipping of exon 7 produces non-functional protein product. 10% of the SMN2 protein includes exon 7 and is fully functional. In the SMA disease state, mutations in the SMN1 locus are the cause of the disease state. Because only 10% of SMN2 is of the fully functional form, it is not sufficient to overcome the deficiency produced by the loss of the SMN1 product. A therapy that either increase the amount of SMN2 product made or to increase the inclusion of exon 7 has been proposed for the treatment of SMA. We have designed an assay to identify small molecules that can increase the amount of functional SMN2 product by appending a luciferase reporter gene after the native SMN2 gene, such that inclusion of exon 7 in the expressed product places the luciferase sequence in frame, thus generating functional luciferase enzyme. […]
compound,measurement,value
Brc1ccc(-c2csc(N3CCCCC3)n2)cc1,Potency,13.7 µM (active)
